Measured values reported in the supplement of paper PMC10849652.
The full data set covers some 8,800 targets. This sample favours those with a hit. About 0.5% of all pairs of compound and target were hits. A number with no mark means an inactive call.

Columns and labels:
Test in all cases: log2 fold change, soluble protein after heating vs DMSO (PISA); higher = thermal stabilisation; K562 lysate, 10 uM; active = over 0.2 and 3.5 SD of the protein, either way, in both replicates (recomputed)
erlotinib = compound: C#Cc1cccc(Nc2ncnc3cc(OCCOC)c(OCCOC)cc23)c1 [erlotinib]
In short: (§1)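 Following dounce homogenisation of K562 pellets in PBS pH 7.4 with 1 mM MgCl2, crude extract at 1 mg/mL protein was incubated for 30 min with 10 μM compound. Aliquots were then heated for 3 min over 48°C-58°C and pooled, NP-40 was added to 0.5% at 4°C, and soluble protein was recovered as the supernatant at 21,000xg for 90 min. Channel-sum-equalised TMTpro 16plex LC-MS/MS quantified this protein. Each value, from duplicates, is a log-two fold change in thermal stability relative to solvent controls.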

[1] = compound: C/C(=N\NC(=O)C1=CC(=CC=C1)S(=O)(=O)N2CCOCC2)/C3=C(C=CC(=C3)Cl)O
In short: as §1

[2] = compound: C1=CC(=CC=C1C2=NC3=C(N2)C=C(C=C3)C(=O)N)OC4=CC=C(C=C4)Cl
In short: as §1

[3] = compound: C1=CC2=C(C=CC(=C2)/C=C\3/C(=O)NC(=NCC4=CC=CS4)S3)N=C1
In short: as §1

[4] = compound: C1=CC2=NC=CN=C2C=C1/C=C/3\C(=O)NC(=O)S3
In short: as §1

[5] = compound: C1=CC=C(C=C1)C2=NC(=C(N2)C3=CC=NC=C3)C4=CC(=C(C=C4)Cl)O
In short: as §1

[6] = compound: C1=CC=C2C(=C1)C3=NNC4=CC=CC(=C43)C2=O
In short: as §1

[7] = compound: C1CCN(C1)C(=O)NC2=CC=CC(=C2)NC3=NC=C(C(=N3)NCCC4=CN=CN4)Br
In short: as §1

[8] = compound: C1CN(CCC1(CC2=CC=C(C=C2)Cl)N)C3=NC=NC4=C3C=CN4
In short: as §1

IRAK-1-4 Inhibitor I = compound: C1COCCN1CCN2C3=CC=CC=C3N=C2NC(=O)C4=CC(=CC=C4)[N+](=O)[O-] [IRAK-1-4 Inhibitor I]
In short: as §1

Chain of UniProt Q7KZF4 (Q7KZF4 whole entry, looked up): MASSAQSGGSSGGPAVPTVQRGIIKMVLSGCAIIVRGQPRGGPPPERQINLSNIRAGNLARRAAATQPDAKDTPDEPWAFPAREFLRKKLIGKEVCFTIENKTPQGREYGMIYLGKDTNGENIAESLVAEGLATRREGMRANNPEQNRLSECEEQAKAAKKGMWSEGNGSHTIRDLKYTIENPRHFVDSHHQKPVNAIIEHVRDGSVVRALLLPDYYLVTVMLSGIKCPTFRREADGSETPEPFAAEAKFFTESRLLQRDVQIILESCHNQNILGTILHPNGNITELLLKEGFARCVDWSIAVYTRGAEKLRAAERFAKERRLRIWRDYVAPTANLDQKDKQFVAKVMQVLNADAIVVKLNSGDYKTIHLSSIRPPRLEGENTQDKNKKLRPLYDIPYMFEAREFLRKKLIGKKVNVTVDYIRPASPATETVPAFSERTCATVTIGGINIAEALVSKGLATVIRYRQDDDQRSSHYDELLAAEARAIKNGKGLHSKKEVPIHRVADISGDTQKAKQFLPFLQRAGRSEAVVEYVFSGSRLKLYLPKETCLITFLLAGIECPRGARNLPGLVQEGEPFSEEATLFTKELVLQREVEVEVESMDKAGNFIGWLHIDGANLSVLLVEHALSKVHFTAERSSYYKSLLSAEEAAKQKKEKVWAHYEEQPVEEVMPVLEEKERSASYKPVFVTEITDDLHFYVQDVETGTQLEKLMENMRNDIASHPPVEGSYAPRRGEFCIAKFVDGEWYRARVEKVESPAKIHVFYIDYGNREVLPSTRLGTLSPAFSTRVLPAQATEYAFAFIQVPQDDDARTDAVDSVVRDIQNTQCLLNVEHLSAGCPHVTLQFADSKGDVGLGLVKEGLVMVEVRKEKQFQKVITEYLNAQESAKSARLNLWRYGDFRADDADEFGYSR
Chain of UniProt Q99961 (Q99961 whole entry, looked up): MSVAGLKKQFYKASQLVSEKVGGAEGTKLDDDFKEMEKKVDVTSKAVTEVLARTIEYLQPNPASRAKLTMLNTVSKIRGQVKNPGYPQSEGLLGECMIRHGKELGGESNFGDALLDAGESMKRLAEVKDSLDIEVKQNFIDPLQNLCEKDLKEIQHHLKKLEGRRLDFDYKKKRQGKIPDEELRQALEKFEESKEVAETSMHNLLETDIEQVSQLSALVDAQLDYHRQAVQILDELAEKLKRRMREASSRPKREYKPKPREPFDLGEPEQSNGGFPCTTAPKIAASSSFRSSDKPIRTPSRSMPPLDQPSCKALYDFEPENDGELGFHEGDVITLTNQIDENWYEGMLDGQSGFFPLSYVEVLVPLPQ
Chain of UniProt Q9BXP5 (Q9BXP5 whole entry, looked up): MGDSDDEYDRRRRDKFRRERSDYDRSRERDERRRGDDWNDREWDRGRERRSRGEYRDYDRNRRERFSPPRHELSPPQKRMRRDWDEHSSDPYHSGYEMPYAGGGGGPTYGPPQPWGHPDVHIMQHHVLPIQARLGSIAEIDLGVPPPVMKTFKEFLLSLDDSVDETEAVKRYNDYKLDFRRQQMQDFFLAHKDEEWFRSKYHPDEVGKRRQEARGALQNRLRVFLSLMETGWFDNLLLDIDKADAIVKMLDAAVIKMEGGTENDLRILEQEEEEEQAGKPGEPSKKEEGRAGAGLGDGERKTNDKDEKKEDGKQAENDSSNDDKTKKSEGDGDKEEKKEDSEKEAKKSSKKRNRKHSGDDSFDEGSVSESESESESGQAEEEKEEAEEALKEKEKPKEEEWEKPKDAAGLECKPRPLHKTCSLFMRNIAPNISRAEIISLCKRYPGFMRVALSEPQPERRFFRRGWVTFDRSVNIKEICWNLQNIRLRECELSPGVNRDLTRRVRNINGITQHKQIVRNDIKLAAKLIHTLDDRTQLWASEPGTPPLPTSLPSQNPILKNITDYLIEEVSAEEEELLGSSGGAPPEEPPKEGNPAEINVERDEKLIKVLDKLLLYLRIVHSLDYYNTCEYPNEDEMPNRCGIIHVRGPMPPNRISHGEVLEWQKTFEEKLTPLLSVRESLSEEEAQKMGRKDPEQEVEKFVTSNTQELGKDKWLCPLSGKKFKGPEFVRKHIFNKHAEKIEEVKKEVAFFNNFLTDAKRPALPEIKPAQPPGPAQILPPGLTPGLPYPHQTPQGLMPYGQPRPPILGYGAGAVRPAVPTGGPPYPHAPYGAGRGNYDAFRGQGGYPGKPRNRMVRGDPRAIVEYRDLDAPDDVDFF
Chain of UniProt Q96SB4 (Q96SB4 whole entry, looked up): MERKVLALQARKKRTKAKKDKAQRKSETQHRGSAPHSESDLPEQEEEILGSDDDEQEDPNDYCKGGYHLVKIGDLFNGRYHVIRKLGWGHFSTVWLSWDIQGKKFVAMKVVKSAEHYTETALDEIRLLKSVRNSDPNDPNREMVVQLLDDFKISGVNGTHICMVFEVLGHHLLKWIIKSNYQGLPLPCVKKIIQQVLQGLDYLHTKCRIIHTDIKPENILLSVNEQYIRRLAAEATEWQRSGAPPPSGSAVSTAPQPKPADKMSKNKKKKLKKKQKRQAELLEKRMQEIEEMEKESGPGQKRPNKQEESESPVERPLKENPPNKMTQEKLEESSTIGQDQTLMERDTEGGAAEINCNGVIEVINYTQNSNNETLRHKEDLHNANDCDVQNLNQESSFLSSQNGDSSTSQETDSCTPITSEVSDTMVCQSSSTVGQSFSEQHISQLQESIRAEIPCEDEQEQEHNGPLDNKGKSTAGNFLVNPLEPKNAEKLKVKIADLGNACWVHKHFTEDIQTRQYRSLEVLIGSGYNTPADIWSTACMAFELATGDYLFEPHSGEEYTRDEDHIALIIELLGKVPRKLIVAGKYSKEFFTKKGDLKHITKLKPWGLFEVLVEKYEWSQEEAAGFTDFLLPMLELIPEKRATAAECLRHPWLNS
Chain of UniProt Q9H4L7 (Q9H4L7 whole entry, looked up): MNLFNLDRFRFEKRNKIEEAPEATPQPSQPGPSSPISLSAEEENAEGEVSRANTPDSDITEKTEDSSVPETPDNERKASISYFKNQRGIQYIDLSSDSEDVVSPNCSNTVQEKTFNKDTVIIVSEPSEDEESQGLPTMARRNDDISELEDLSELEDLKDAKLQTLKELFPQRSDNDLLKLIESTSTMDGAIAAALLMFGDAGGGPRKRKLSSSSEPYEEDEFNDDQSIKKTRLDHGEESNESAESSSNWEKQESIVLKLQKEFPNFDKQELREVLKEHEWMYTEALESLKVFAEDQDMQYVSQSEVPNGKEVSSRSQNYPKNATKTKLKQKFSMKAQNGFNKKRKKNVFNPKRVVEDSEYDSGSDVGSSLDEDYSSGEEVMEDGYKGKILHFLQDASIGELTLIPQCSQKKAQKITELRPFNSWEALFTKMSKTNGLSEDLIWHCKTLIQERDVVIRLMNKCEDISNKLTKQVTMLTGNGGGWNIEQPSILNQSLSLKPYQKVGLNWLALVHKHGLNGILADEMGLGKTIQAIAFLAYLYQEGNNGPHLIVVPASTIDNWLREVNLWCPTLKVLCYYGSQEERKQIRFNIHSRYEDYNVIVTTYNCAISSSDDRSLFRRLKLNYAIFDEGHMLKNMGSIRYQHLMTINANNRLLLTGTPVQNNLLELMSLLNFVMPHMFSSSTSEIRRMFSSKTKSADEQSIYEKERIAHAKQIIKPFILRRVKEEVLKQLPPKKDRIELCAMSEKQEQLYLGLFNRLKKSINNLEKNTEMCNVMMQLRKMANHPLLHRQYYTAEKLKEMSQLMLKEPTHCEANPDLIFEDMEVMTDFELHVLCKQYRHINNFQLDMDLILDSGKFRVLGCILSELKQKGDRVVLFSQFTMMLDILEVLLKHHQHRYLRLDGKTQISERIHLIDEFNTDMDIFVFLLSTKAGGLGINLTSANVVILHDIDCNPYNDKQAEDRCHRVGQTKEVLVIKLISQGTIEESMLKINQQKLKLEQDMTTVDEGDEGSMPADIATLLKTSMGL
Chain of UniProt Q9H2D1 (Q9H2D1 whole entry, looked up): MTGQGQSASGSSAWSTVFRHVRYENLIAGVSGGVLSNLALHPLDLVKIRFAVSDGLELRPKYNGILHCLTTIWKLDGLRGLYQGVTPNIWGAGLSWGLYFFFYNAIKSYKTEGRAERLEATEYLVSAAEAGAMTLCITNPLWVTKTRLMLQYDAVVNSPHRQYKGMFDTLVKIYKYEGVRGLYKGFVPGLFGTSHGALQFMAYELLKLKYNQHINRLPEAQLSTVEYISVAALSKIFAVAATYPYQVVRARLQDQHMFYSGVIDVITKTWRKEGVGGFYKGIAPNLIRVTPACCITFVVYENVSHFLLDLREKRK
Chain of UniProt Q6KCM7 (Q6KCM7 whole entry, looked up): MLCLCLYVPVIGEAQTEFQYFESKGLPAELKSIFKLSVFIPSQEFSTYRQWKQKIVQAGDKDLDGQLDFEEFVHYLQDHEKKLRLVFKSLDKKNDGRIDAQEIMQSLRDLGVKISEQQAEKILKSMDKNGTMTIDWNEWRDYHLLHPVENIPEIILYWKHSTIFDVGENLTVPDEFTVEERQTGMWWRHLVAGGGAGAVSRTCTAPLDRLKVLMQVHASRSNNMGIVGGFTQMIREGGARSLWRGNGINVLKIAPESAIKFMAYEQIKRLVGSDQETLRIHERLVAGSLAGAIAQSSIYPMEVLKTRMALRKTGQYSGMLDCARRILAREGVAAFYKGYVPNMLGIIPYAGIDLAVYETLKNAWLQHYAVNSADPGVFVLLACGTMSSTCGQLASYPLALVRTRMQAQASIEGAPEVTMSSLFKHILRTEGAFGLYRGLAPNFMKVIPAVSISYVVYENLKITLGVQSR
Chain of UniProt Q96BD8 (Q96BD8 whole entry, looked up): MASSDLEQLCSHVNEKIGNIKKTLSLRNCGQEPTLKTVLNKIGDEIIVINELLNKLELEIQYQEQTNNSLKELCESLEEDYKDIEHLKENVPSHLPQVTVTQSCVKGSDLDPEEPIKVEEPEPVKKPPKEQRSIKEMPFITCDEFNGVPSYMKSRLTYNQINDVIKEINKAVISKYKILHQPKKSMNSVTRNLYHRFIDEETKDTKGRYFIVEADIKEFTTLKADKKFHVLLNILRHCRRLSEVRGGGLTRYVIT

| Target | log2 fold change (erlotinib) | log2 fold change [1] | log2 fold change [2] | log2 fold change [3] | log2 fold change [4] | log2 fold change [5] | log2 fold change [6] | log2 fold change [7] | log2 fold change [8] | log2 fold change (IRAK-1-4 Inhibitor I) |
| --- | --- | --- | --- | --- | --- | --- | --- | --- | --- | --- |
| SMAD9 (UniProt O15198) | 0.005 | 0.048 | -0.037 | 0.007 | 0.018 | 0.053 | 0.017 | -0.048 | -0.059 | 0 |
| STK3 isoform 2 (UniProt Q13188) | -0.009 | -0.1 | 0.012 | -0.07 | -0.001 | 0.016 | 0.181 | 0.157 | 0.031 | -0.005 |
| SRRT (UniProt Q9BXP5) | 0.039 | 0.023 | -0.005 | 0.041 | 0.004 | 0.022 | -0.03 | -0.005 | -0.011 | 0.004 |
| TANK (UniProt Q92844) | 0 | -0.089 | -0.015 | -0.069 | 0.003 | 0.025 | 0.089 | 0.082 | 0 | 0.028 |
| SH3GL1 (UniProt Q99961) | -0.009 | 0.016 | -0.022 | -0.004 | -0.008 | 0.001 | -0.003 | -0.027 | 0.006 | -0.017 |
| SMC4 (UniProt Q9NTJ3) | -0.006 | -0.018 | -0.007 | 0 | -0.026 | 0 | -0.046 | -0.015 | -0.014 | -0.009 |
| SH3BP5L (UniProt Q7L8J4) | 0.001 | -0.156 | 0.004 | -0.058 | -0.032 | 0.003 | 0.065 | -0.019 | 0 | 0 |
| STK26 (UniProt Q9P289) | 0.008 | -0.007 | -0.005 | -0.009 | 0.002 | -0.002 | 0.06 | 0.03 | -0.011 | -0.018 |
| SH3BP2 isoform 4 (UniProt P78314) | -0.037 | 0.213 | 0.001 | 0.044 | -0.103 | 0.088 | -0.073 | – | – | 0.03 |
| SSB (UniProt E7ERC4) | -0.03 | 0.071 | -0.063 | 0 | 0.02 | 0.015 | -0.142 | 0.089 | 0.01 | -0.043 |
| SKA1 (UniProt Q96BD8) | -0.029 | -0.015 | 0.029 | 0.072 | -0.062 | 0.065 | -0.06 | 0.02 | -0.094 | 0.013 |
| SPC25 (UniProt Q9HBM1) | 0.021 | -0.065 | -0.006 | 0.059 | -0.034 | 0.021 | -0.006 | -0.039 | 0.018 | 0.027 |
| SMARCA4 (UniProt P51532) | -0.01 | -0.018 | -0.021 | 0.011 | -0.001 | -0.003 | -0.017 | -0.003 | -0.024 | -0.025 |
| SLC25A25 isoform 3 (UniProt Q6KCM7) | -0.029 | 0.054 | -0.038 | 0.039 | -0.003 | -0.027 | 0.01 | 0.011 | -0.026 | -0.041 |
| SRP54 (UniProt P61011) | -0.026 | 0.017 | 0.035 | 0.023 | -0.043 | 0.005 | -0.039 | -0.047 | -0.003 | -0.014 |
| SNAP23 (UniProt O00161) | -0.01 | 0.037 | -0.025 | 0.047 | 0.02 | 0.039 | 0.022 | 0.018 | 0.03 | 0.038 |
| SMC1B isoform 3 (UniProt Q8NDV3) | -0.002 | 0.265 (active) | 0.003 | -0.04 | -0.067 | 0.02 | -0.032 | 0.048 | 0.205 | 0.043 |
| SMAD2 (UniProt Q15796) | 0.14 | 0.062 | -0.018 | 0.03 | 0.002 | 0.074 | -0.003 | 0.004 | 0.035 | -0.03 |
| SPATS2 (UniProt Q86XZ4) | -0.012 | -0.127 | -0.042 | 0.028 | -0.007 | 0.017 | -0.081 | 0.063 | 0.043 | -0.066 |
| SRPK1 (UniProt Q96SB4) | 0.015 | -0.04 | 0.121 | 0.016 | 0.003 | 0.05 | 0.017 | -0.01 | 0.007 | 0.019 |
| SND1 (UniProt Q7KZF4) | 0.022 | 0.042 | -0.009 | 0.007 | 0.031 | 0.017 | -0.042 | 0.005 | -0.005 | -0.012 |
| SMARCAD1 isoform 2 (UniProt Q9H4L7) | 0 | 0.022 | -0.039 | 0.023 | -0.019 | 0.041 | -0.052 | -0.051 | 0.003 | -0.006 |
| SMC2 (UniProt O95347) | -0.001 | -0.011 | -0.011 | 0.001 | 0.012 | 0.013 | -0.036 | 0.003 | -0.008 | -0.019 |
| SLC16A1 (UniProt P53985) | -0.007 | -0.038 | 0.036 | 0.029 | -0.018 | 0.034 | 0.034 | -0.024 | 0.004 | 0.032 |
| SYK (UniProt P43405) | -0.004 | -0.007 | 0.017 | 0.039 | -0.033 | 0.021 | – | -0.013 | -0.038 | 0.053 |
| SLC25A32 (UniProt Q9H2D1) | 0.035 | 0.02 | -0.062 | 0.011 | -0.013 | -0.027 | 0.056 | 0.018 | -0.002 | 0.029 |
